CHO-K1 Ca antag: M1 antagonist counterscreen hit in parental CHO-K1 cells | AID 602250 | inhibition, % at 3 µM | ATP-induced calcium, Fluo-8 fluorescence | 360,000 compounds, 0.6% hits;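 active means inhibition above a per-plate cutoff, the plate's mean sample inhibition plus 3 SD, cut at about 24% in these data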
CHRM1 antagonist: blocks human M1 muscarinic receptor | P11229 | CHO-K1 hM1, Fluo-8 calcium fluorescence, ACh EC80 antagonist | inhibition, % at 3 µM | 360,000 compounds, 1.3% hits | AID 588852;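 active means percent inhibition above its own plate's cutoff, namely the mean of that plate's compound wells plus 3 SD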;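 further: peak over basal fluorescence ratio during 140 s after agonist addition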
Target sequence (P11229 whole entry, looked up): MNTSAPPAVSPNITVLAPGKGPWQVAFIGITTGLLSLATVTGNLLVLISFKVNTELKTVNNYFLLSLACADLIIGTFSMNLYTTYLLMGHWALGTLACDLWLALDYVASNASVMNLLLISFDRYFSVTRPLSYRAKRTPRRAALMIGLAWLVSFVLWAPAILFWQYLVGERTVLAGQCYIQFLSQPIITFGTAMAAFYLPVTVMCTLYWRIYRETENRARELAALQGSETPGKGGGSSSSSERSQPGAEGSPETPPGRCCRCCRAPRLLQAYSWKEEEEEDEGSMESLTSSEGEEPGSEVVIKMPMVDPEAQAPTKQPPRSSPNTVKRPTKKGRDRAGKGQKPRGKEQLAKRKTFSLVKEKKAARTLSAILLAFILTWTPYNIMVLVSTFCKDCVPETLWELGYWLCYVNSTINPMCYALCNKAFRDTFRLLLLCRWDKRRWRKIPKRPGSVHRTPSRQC
CHO-K1 Ca PAM: nonselective activator or artifact in parental CHO-K1 calcium assay; ATP EC20, Fluo-8 calcium fluorescence; 0% at ATP EC20, 100% at ATP max; activation, % at 3 µM; 360,000 compounds, 0.02% hits; AID 602247;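 active means activation above the run cutoff, the mean activation of all test compounds plus 3 SD, cut at about 40% in these data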;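 further: peak over basal fluorescence ratio in a 140 s read after ATP addition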
CHRM1 PAM: human CHRM1 positive allosteric modulation. P11229. CHO-K1 hM1, Fluo-8 calcium fluorescence, ACh EC20; 0% = ACh EC20, 100% = maximal ACh. activation, % at 3 µM. 360,000 compounds, 0.088% hits; in the data active means activation above about 19%, passing the limit was not always enough
M1 ag: agonists of human M1 muscarinic receptor; P11229; CHO-K1 hM1, Fluo-8 calcium fluorescence, agonist mode; 0% DMSO, 100% acetylcholine EC100; activation, % at 3 µM; AID 588814; 360,000 compounds, 0.33% hits;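 active means activation above the run's mean compound activation plus 3 SD, cut at about 16% in these data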;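 further: peak over basal fluorescence ratio within a 140 s kinetic read after compound addition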
M1 ag parental: nonselective activator or artifact in parental CHO-K1 cells; activation, % at 3 µM; 360,000 compounds, 0.48% hits; Fluo-8 calcium fluorescence; scaled to maximal ATP response, vehicle zero; in the data active means activation above about 15%;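 further: untransfected CHO-K1 host cells lacking M1 receptor as counterscreen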
A number is an active result; - = inactive. A selection: hits, their analogues and other compounds. The true share with any hit is near 2.4%.

SMILES	CHO-K1 Ca antag	CHRM1 antagonist	CHO-K1 Ca PAM	CHRM1 PAM	M1 ag	M1 ag parental
CCN(CC)CCn1c2c(c(SCC(=O)Nc3cccc(C(C)=O)c3)nc1=O)CCCC2	-	61	-	-	-	-
COc1cccc(/C=N/Nc2ncnc3scc(-c4ccccc4)c23)c1O	-	34	-	-	-	-
O=[N+]([O-])c1ccc(CS(=O)(=O)c2ccc(Cl)cc2)cc1	-	40.9	-	-	-	-
COc1cc(/C=N/NC(=O)CCN2CCN(C(c3ccccc3)c3ccccc3)CC2)ccc1O	-	27.9	-	-	-	-
CCC(=O)N1CCN(c2ccc(NC(=O)COc3cccc(C)c3C)cc2)CC1	-	-	-	-	-	-
CN(C)CCCN(Cc1ccccc1)C(=S)Nc1ccc(SC(F)F)cc1	-	88	-	-	-	-
CC(=O)c1cc2c(cc1NC(=O)CSc1ncccn1)OCO2	-	-	-	-	-	-
O=C(NCCc1ccc(Cl)cc1)c1ccc(CS(=O)Cc2ccccc2Cl)o1 (stereo not given)	-	37	-	-	-	-
COc1ccc(OC)c(S(=O)(=O)NCC(c2ccco2)N2CCc3ccccc32)c1 (stereo not given)	-	-	-	24	-	-
COc1ccc2c(c1)SCC/C2=C\CN1C(=O)CCC1=O	-	-	-	-	-	-
Cc1cc(Nc2cccc(Cl)c2)nc(-c2ccccc2O)n1	43	-	-	-	-	-
O=C(Nc1ccc2c(c1)OCO2)c1ccccc1	-	-	-	-	-	-
CN(C(=O)COC(=O)c1ccc(S(=O)(=O)N2CCCC2)cc1)c1ccccc1	-	50.0	-	-	-	-
O=C(CNC(=O)C1CCCCC1)Nc1cc(Cl)ccc1Cl	24.8	-	-	-	-	-
COc1ccccc1-c1cccc([C@@H]2C[C@H]3[C@H](CON3C)CN2C(C)=O)c1	-	-	-	-	-	-
Cc1ccc(CNC(=O)c2ccc(Cl)c(S(=O)(=O)N3CCCCC3)c2)cc1	-	-	-	-	-	-
CCCCOc1ccc(S(=O)(=O)Nc2cccnc2)cc1	-	-	-	-	-	30
c1ccc(C(c2ccccc2)c2noc(CN3CCN(CC4CC4)CC3)n2)cc1	-	94	-	-	-	-
CCCNC(=O)N1CCN(C(c2ccccc2)c2ccccc2)CC1	-	-	-	-	-	-
NS(=O)(=O)c1ccc(S(=O)(=O)N2CCCC(c3ccccc3)C2)cc1 (stereo not given)	-	-	-	-	-	-
COc1cc2c(cc1NC(=O)CN1CCN(S(=O)(=O)c3ccc(C)cc3)CC1)oc1ccccc12	-	-	-	23	-	-
COc1ccccc1C1CCN(Cc2ccc(C)cc2)CC1	-	-	-	-	-	18.1
COc1cc(C)c(CN2CCC(Oc3ccc(C(=O)N4CCCC4)cc3)CC2)cc1C	-	-	-	-	-	-
Cc1ccc(CN(C)C(=O)c2ccc(S(=O)(=O)N(C)c3ccccc3)cc2)o1	-	40	-	-	-	-
Cc1ccc(S(=O)(=O)N2CCOCC2)cc1NC(=O)CN(C)CC(=O)Nc1cccc(F)c1	-	-	-	-	-	-
CC(C)Oc1ccc(CNC(=O)C2CCCN(S(=O)(=O)N3CCOCC3)C2)cc1 (stereo not given)	-	-	-	-	-	-
O=C(C1CCCN(S(=O)(=O)c2cccs2)C1)N1CCc2ccccc2C1 (stereo not given)	-	-	-	-	-	-
Cc1cc(C)c(C(=O)c2ccc(C(=O)N3CCCCC3)cc2)c(C)c1	-	-	-	-	36	28
Brc1ccc(C2=CC(c3cccs3)n3ncnc3N2)cc1 (stereo not given)	-	-	-	-	27.8	33.0
COC(=O)c1cccc(NC(=S)Nc2cc(Cl)ccc2OC)c1	-	-	-	-	-	-

Screening data: PubChem, The Scripps Research Institute Molecular Screening Center
